From PubChem BioAssay AID2405 (Southern Research Specialized Biocontainment Screening …, 2010)

Assay: anti-RSV activity of probe candidates, cell-based (AID 2405)
Settings: RSV cytopathic effect inhibition, HEp-2 cells, stronger effect = higher value; at 100 µM unless noted; call rule not given here

Maximum inhibition, inactive:
OC1c2cc(Br)ccc2N=C2CCCN21 (configuration not stated) 13.5%, O=C(Nc1nc(-c2ccc(Cl)cc2)cs1)c1ccccc1F 3.06% [at 12.5 µM], Cc1cccc2c(=O)n(-c3ccccc3)c(SCC(=O)Nc3ccc4c(c3)CCC4)nc12 5.23% [at 12.5 µM], COc1ccc(-c2csc(N(CCCBr)C(=O)c3ccccc3Cl)n2)cc1 3.83% [at 50 µM], COc1ccc(-c2csc(NC(=O)c3ccccc3F)n2)cc1 1.37%, OC1c2c(F)cccc2N=C2CCCCN21 (configuration not stated) 1.55% [at 12.5 µM], O=c1c2cc(I)ccc2nc2n1CCC2 5.94%, O=C(CSc1nc2ccccc2c(=O)n1-c1ccc(F)cc1)Nc1cccc2ccccc12 16.6%, COc1ccc(-c2csc(NC(=O)c3ccccc3Cl)n2)cc1 2.47% [at 12.5 µM], O=c1c2c(F)cccc2nc2n1CCC2 2.17% [at 0.39 µM], CC1CCN(CCCNC(=O)c2cc3c(s2)-c2ccccc2OC3)CC1 3.42% [at 50 µM], CN(C)CCCN1c2ccc([N+](=O)[O-])cc2CCc2cc([N+](=O)[O-])ccc21 10.2% [at 50 µM], COc1cccc(NC(=O)CSc2nc3ccccc3c(=O)n2-c2ccc(F)cc2)c1 48.3%, CCN(CC)CCCNC(=S)N1CCN(c2nc(-c3ccc(F)cc3)cs2)CC1 0.61% [at 0.2 µM], Brc1ccc2c(c1)CN1CCCC1=N2 25.2% [at 50 µM], O=C(CSc1nc2ccccc2c(=O)n1-c1ccccc1F)Nc1ccc2c(c1)CCC2 7.99% [at 12.5 µM], COc1ccccc1NC(=O)CSc1nc2ccccc2c(=O)n1-c1ccc(F)cc1 3.44% [at 6.25 µM], OC1c2cc(Br)ccc2N=C2CCCCCN21 (configuration not stated) 1.05%, O=C(CSc1nc2ccccc2c(=O)n1-c1ccc(F)cc1)Nc1ccc2c(c1)OCCO2 15% [at 50 µM], Cc1cccc2nc3n(c(=O)c12)CCC3 1.49% [at 25 µM], O=C(CSc1nc2ccccc2c(=O)n1-c1ccc(F)c(Cl)c1)Nc1ccc2c(c1)CCC2 6.32%, O=C(Nc1nc(-c2ccc(Cl)cc2)cs1)c1cccc(Cl)c1 6.93% [at 25 µM], O=C(Nc1nc(-c2ccc(Cl)cc2)cs1)c1ccc(I)cc1 1.55% [at 25 µM], CCOC(=O)C1(Cc2ccccc2C(F)(F)F)CCN(C2CCN(C(C)=O)CC2)CC1 1.32% [at 6.25 µM], c1ccc2c(c1)CN1CCCC1=N2 1.32% [at 6.25 µM], COc1ccc(-c2csc(NC(=O)c3cccc(Cl)c3)n2)cc1 1.49% [at 25 µM], CC1(O)c2cc(Br)ccc2N=C2CCCN21 (configuration not stated) 2.76%
